TDP-43 yeast inh = rescues yeast growth from TDP-43 toxicity; TDP-43 expressing yeast growth rescue, BacTiter-Glo, 24 h; Potency, µM (highest dose often 46.1 µM), usual class: activators; actives 1.8% (n = 410,000); AID 652104; further: nearly all actives have a fitted effect of over 50% in size
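Yeast expressing TDP-43 (pregrown in raffinose, seeded at OD600=0.02 in galactose medium) exposed to compounds 24 hr at 30 deg C. Growth read by BacTiter-Glo luminescence; rescue of toxicity appears as increased signal.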
Abeta rescue = restores growth of yeast expressing A-beta42 peptide; yeast expressing A-beta42, growth rescue, OD600, 48 h; response scale: 0% DMSO, 100% iron-clioquinol control; Potency, µM (highest dose often 46.1 µM), hits mostly activators; actives 0.063% (n = 410,000); further: nearly all actives have a fitted effect of over 55% in size
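Yeast A-beta toxicity model in growth medium with pinned compounds, 48 h at 30 C; growth read as absorbance at 600 nm. Normalized to FeCl3/clioquinol equimolar mix (positive) and DMSO (negative).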
Mito fusion act = blocks mitochondrial division or promotes mitochondrial fusion; S. cerevisiae fusion-defective mutant growth rescue, CellTiterGlo 48 h; Potency, µM (doses to about 46.1 µM), hits mostly activators; actives 0.23% (n = 320,000); AID 485298; further: nearly all actives have a fitted effect of over 45% in size
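Growth-rescue viability read-out: after 48 h at the non-permissive 37C in glycerol/ethanol YPEG, yeast mitochondrial fusion mutants are measured by CellTiterGlo luminescence; compounds (23 nl pinned per well) restoring growth score as division inhibitors or fusion activators.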
FUS suppressor = FUS proteinopathy suppression in yeast; Potency, µM (titrated, usually from 76.6 µM), actives largely listed as activators; AID 1347120; S. cerevisiae FUS-expressing, growth rescue, OD600, 24 h; actives 0.24% (n = 390,000); further: nearly all actives have a fitted effect of over 55% in size
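Yeast expressing FUS under galactose induction, OD 0.005 in 2% galactose medium; compounds in a dilution series, 24 h at 30C. Growth rescue by absorbance at 600 nm; CP55940 positive control, DMSO negative.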
aSyn yeast inh = rescues yeast growth from alpha-synuclein toxicity. Yeast expressing alpha-synuclein, growth rescue, BacTiter-Glo, 24 h. Potency, µM (titrated, usually from 46.1 µM), hits mostly activators. actives 0.14% (n = 370,000); further: nearly all actives have a fitted effect of over 65% in size
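Galactose-induced alpha-syn yeast (OD600=0.02, raffinose-pregrown) + pinned cpd, 24 hr, 30 deg C; growth by BacTiter-Glo luminescence. Growth restoration scores as activation.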
Of the large screens only hits and unclear results are named; the others gave an inactive call. Most compounds without a hit are left out; they make up all but 2.2% or so of the library. The call rests on the fitted dose curve; in most records, active means well fitted curve in the direction sought with a large enough effect; inconclusive means small, poorly fitted or top-dose-only effect, or another doubt; inactive means no such curve, though single readings can be large; an effect the other way counts as inactive or inconclusive.

O=C(c1ccccc1Cl)N1CCC(c2nc3ccccc3s2)CC1	TDP-43 yeast inh 15.8µM (no result: Mito fusion act, aSyn yeast inh)
O=S(=O)(c1ccc(Cl)cc1)N1Cc2cc(Br)ccc2-n2nncc2C1	TDP-43 yeast inh 20µM (no result: Mito fusion act)
O=C(CCc1ccccc1)N1Cc2cc(-c3cccc(F)c3)ccc2-n2nncc2C1	TDP-43 yeast inh inconclusive (no result: Mito fusion act)
CCOc1ccc2nc(N3CCC(C(=O)N4CCC5(CC4)OCCO5)CC3)sc2c1	FUS suppressor inconclusive
COc1ccc(-c2ccc3c(c2)CN(C(=O)CCc2ccccc2)Cc2cnnn2-3)cc1	TDP-43 yeast inh inconclusive, FUS suppressor inconclusive (no result: Mito fusion act)
C/C1=C\[C@@H](C)C/C=C/[C@H]2[C@@H]3O[C@]3(C)[C@@H](C)[C@H]3[C@H](Cc4c[nH]c5ccccc45)NC(=O)[C@]32C(=O)/C=C/C(=O)[C@@H]1O	TDP-43 yeast inh 11.2µM, FUS suppressor inconclusive
COc1ccc(-c2ccc3c(c2)CN(C(=S)NCCc2ccccc2)Cc2cnnn2-3)cc1	TDP-43 yeast inh inconclusive, aSyn yeast inh 3.98µM (no result: Mito fusion act)
C[C@@H]1CN([C@@H](C)CO)C(=O)CCCn2nncc2CO[C@H]1CN(C)C(=O)Nc1ccc(N2CCCCC2)cc1	aSyn yeast inh inconclusive (no result: Mito fusion act)
COC(=O)C1=C(c2ccccc2OCc2ccccc2)C[C@@H]2CC[C@H]1N2C(=O)NCc1ccc(N(C)C)cc1	Mito fusion act inconclusive
Cn1ncc2c(NCc3ccc(Cl)cc3)ncnc21	TDP-43 yeast inh inconclusive (no result: Mito fusion act, aSyn yeast inh)
Cc1nc2ccc(NC(=O)C3COc4ccccc4O3)cc2s1 (configuration not stated)	TDP-43 yeast inh 15.8µM
Cn1c(C(=O)NCCOc2ccccc2Cl)cc(=O)n(C)c1=O	none
CCOC(=O)C(NC(=O)C(Cc1ccc(N(CCCl)CCCl)cc1)NC(C)=O)C(C)C (configuration not stated)	Mito fusion act 3.98µM
O=C(NC1CCCCC1)N1Cc2cc(-c3ccccc3)ccc2-n2nncc2C1	TDP-43 yeast inh 20µM (no result: Mito fusion act)
S=C(NCCc1ccccc1)N1Cc2ccc(Br)cc2-n2nncc2C1	TDP-43 yeast inh 25.1µM, Abeta rescue inconclusive, aSyn yeast inh inconclusive (no result: Mito fusion act)
S=C(NCCc1ccccc1)N1Cc2cc(Br)ccc2-n2nncc2C1	TDP-43 yeast inh 22.4µM, Abeta rescue inconclusive, aSyn yeast inh inconclusive (no result: Mito fusion act)
O=C(Nc1cccc(C(F)(F)F)c1)C1CCCN1S(=O)(=O)c1cccc2nsnc12 (configuration not stated)	TDP-43 yeast inh inconclusive (no result: Mito fusion act, aSyn yeast inh)
Cc1c(C(=O)c2cccc3ccccc23)c2cccc3c2n1[C@H](CN1CCOCC1)CO3	TDP-43 yeast inh 25.1µM, Mito fusion act 9.2µM
COc1ccc2c(c1)CCC1C2CC[C@@]2(C)C1CC[C@@H]2NCCCCCCN1C(=O)C=CC1=O (some centres not stated)	none (no result: TDP-43 yeast inh, Abeta rescue, FUS suppressor)
O=S(=O)(c1cccc2ccccc12)N1Cc2ccccc2-n2nncc2C1	TDP-43 yeast inh 20µM (no result: Mito fusion act)
O=C(CN1CCOCC1)c1cccc2ccccc12	none
COc1ccc(CNC(=O)c2cnn3c(C)c(Cc4ccc(F)cc4)c(C)nc23)cc1	TDP-43 yeast inh inconclusive (no result: Mito fusion act, aSyn yeast inh)
CCOC(=O)CNC(=O)CNC(=O)C(Cc1ccc(N(CCCl)CCCl)cc1)NC(C)=O (configuration not stated)	none
CC(=O)OCC1=C(C(=O)O)N2C(=O)[C@@H](NC(=O)CCC[C@@H](N)C(=O)O)[C@H]2SC1	none (no result: TDP-43 yeast inh, Abeta rescue, FUS suppressor)
COc1ccc(CCNC(=O)c2cnc3sc(N4CCCCCC4)nn3c2=O)cc1	TDP-43 yeast inh inconclusive (no result: Mito fusion act, aSyn yeast inh)
CCN(CC)C(=O)Oc1ccc2cc(Br)ccc2c1	TDP-43 yeast inh inconclusive
CCCCCCCCN1C(=O)[C@H](CC(=O)N2CCCCC2)C[C@@]2(C(=O)OCC)CCCC=C12	FUS suppressor inconclusive, aSyn yeast inh inconclusive (no result: Mito fusion act)
COc1ccc2nc(N3CCN(C(=O)CS(=O)(=O)c4ccc(C)cc4)CC3)sc2c1	TDP-43 yeast inh 12.6µM (no result: Mito fusion act, aSyn yeast inh)
COc1ccccc1NC(=O)Oc1cccc(OC(=O)c2ccccc2)c1	TDP-43 yeast inh inconclusive
ClCCN(CCCl)c1ccc(/C=C/c2ccnc3ccccc23)cc1	none (no result: TDP-43 yeast inh, Abeta rescue, Mito fusion act, FUS suppressor)
CC1=CC2/C=C(\C)CCC(O)C(O)/C=C/C(=O)C23C(=O)NC(CC(C)C)C3C1C (configuration not stated)	none

Bioassay records as filed in PubChem BioAssay.
